# Results taken from PubChem BioAssay.
# Values joined by “and” are separate entries in the source; they are usually repeats but may differ in a detail not shown here. Identical values can stand only once. Results filed as inconclusive are left out. Active and inactive are the calls of the source.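 How the source made its calls, unless noted: active means compounds whose cell count with miR-34 switched on is under 0.7 times the count with it off; inactive means the rest.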
# Columns and labels:
# [1] = hESC survival regulators, cell-based (AID 493140; call rule not given here;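 further: cells exposed to compounds for four days before counting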); settings: human embryonic stem cell survival screen; stronger effect = higher value
# [2] = sensitizers of A549 cells to miR-34 induction, primary screen, imaging, A549 dox-inducible miR-34, nuclei and caspase counts (AID 1347080); settings: A549 miR-34 inducible, Hoechst nuclei count, 48 h
# [3] = target: ATP-dependent translocase ABCB1 (Homo sapiens) (UniProt P08183); experiment: MDR1 (ABCB1) efflux transporter inhibition, cell-based (AID 377; in the data active means fluorescence slope change above about 50%); settings: MDR1-expressing cells, fluorescent substrate accumulation slope; stronger effect = higher value; concentration not given here
# Sequence of ATP-dependent translocase ABCB1 (Homo sapiens) (P08183 whole entry, looked up): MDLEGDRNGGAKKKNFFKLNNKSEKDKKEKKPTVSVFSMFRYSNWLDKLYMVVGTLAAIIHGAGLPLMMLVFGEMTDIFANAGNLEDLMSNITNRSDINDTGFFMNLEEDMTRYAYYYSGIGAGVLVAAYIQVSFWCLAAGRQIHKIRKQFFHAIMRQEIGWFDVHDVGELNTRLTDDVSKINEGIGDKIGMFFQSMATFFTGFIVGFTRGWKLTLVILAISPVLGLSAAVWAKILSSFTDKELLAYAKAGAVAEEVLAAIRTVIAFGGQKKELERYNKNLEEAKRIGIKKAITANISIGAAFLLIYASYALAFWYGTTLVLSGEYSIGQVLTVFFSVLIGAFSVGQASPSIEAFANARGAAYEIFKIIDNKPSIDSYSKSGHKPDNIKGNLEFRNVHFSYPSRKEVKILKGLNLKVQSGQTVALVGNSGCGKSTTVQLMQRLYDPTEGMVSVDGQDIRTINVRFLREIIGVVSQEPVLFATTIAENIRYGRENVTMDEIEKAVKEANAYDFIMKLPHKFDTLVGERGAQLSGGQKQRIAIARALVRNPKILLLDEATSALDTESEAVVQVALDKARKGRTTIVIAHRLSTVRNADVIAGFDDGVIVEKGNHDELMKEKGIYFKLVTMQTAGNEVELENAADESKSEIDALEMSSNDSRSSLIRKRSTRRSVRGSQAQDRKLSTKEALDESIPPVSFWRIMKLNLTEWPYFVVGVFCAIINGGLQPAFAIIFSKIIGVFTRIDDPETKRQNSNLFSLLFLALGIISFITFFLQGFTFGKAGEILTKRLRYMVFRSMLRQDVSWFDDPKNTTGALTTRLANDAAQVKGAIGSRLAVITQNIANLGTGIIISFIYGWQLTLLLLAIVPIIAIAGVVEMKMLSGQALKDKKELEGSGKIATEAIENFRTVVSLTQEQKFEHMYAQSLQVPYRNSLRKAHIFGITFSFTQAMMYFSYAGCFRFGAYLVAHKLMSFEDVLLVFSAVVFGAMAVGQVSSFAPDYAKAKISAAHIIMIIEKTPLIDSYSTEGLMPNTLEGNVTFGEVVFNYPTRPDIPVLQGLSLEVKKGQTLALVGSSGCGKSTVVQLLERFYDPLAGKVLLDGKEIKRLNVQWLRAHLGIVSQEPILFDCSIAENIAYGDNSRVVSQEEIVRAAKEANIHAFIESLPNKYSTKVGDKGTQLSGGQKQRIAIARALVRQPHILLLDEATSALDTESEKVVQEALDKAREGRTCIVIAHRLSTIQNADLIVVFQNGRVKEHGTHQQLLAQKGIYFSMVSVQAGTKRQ
# [4] = liver-stage malaria parasite growth inhibition, primary screen, cell-based, HepG2, luciferase luminescence, HepG2 viability (AID 624349; in the data active means parasite load remaining mostly below about 12%, no sharp cut-off; inactive means mostly above about 10%;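 further: 100% = mean of DMSO negative control wells on the same plate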); settings: P. berghei liver stage in HepG2, luciferase luminescence, concentration not given here; parasite load remaining: stronger effect = lower value; viability: measured here: HepG2 viability without parasites
# [5] = stronger effect = lower value, cell number ratio, induced over uninduced
# [6] = measured here: relative caspase fold change +Dox/-Dox
# [7] = measured here: total cells with miR-34 induction, stronger effect = lower value
# [8] = measured here: total cells without miR-34 induction
Compound,survival [1],"fold change [2, 5]","fold change [2, 6]","cell count [2, 7]","cell count [2, 8]",fluorescence slope change [3],parasite load remaining [4],viability [4]
CCCCCCCC/C=C\CCCCCCCC(=O)OCC(CO)OC(=O)CCCCCCC/C=C\CCCCCCCC (stereo unspecified),88.4 (inactive),1.01 (inactive),1.34,5020,4970,,,
CCCCCCCCCCCCCCCCCCOC[C@@H](O)COP(=O)([O-])OCC[N+](C)(C)C,71.2 (inactive),0.968 (inactive),0.597,5980,6180,,,
COc1ccc2c(OC)c3ccoc3nc2c1OC,3.67 (inactive),0.86 (inactive),1.16,8660,10100,16.3% (inactive),157% (inactive),95.8%
CCCCC[C@H](O)/C=C/[C@@H]1[C@H]2C/C(=C/CCCC(=O)O)C[C@H]2C[C@H]1O,59.9 (inactive),0.942 (inactive),1.29,5920,6280,,,
CCCCC[C@H](O)/C=C/[C@@H]1[C@@H](CC(=O)CCCCC(=O)O)[C@@H](O)C[C@H]1O,129 (inactive),0.992 (inactive) and 0.934 (inactive),1.02 and 1.32,5930 and 6160,5980 and 6600,,,
c1ccc2c(c1)CCCc1cc(NCCN3CCOCC3)nnc1-2,2.75 (inactive),0.801 (inactive),2.12,7290,9100,77.5% (active),74.6% (inactive) and 80.6% (inactive),105% and 79%
CCCCCCCCCCCCC(O)C(=O)O (stereo unspecified),71.7 (inactive),0.965 (inactive) and 0.989 (inactive),1.1 and 0.875,6110 and 6000,6330 and 6060,,,
CCCCC[C@H](O)CC[C@H]1[C@H](O)CC(=O)[C@@H]1CCCCCCC(=O)O,89 (inactive),0.898 (inactive) and 0.911 (inactive),0.955 and 1.31,5150 and 5260,5740 and 5770,,,
CCCCCCCCCCCCCCCCOC[C@H](COP(=O)([O-])OCC[N+](C)(C)C)OC(=O)NC,80.6 (inactive),0.941 (inactive) and 0.889 (inactive),1.15 and 1.06,5360 and 4990,5690 and 5620,,,
CCCCCCCCCCCCCCC[C@@H](O)[C@@H](N)CO,56.7 (inactive),0.968 (inactive),1.46,5120,5290,,,
CCCCC/C=C\C[C@@H](O)/C=C/C=C\C/C=C\CCCC(=O)O,89.3 (inactive),0.841 (inactive),1.54,4740,5630,,,
CCCCCCCCCC(=O)OCC(CO)OC(=O)CCCCCCCCC (stereo unspecified),93.4 (inactive),1.02 (inactive),0.801,4940,4860,,,
C[C@H](CCC(=O)NCC(=O)O)[C@H]1CC[C@H]2[C@@H]3[C@H](O)C[C@@H]4C[C@H](O)CC[C@]4(C)[C@H]3C[C@H](O)[C@]12C,14.6 (inactive),0.862 (inactive),1.21,8770,10200,91% (active),142% (inactive) and 80.1% (inactive),103% and 76.4%
O=C(O)CCC/C=C\C[C@H]1C(=O)C[C@@H](O)[C@@H]1/C=C/[C@@H](O)CCc1ccccc1,102 (inactive),0.93 (inactive) and 0.922 (inactive),1.16 and 1.61,5630 and 5680,6050 and 6160,,,
COc1c(O)cc2c(c1O)C1OC(CO)C(O)C(O)C1OC2=O (stereo unspecified),2.17 (inactive),0.91 (inactive),1.19,9380,10300,18.9% (inactive),89.5% (inactive),106%
CCCCCCCCCCCCCCC(F)C(=O)O (stereo unspecified),81.6 (inactive),0.989 (inactive) and 1.01 (inactive),1.15 and 0.824,6040 and 6340,6110 and 6280,,,
COc1c(O[C@@H]2O[C@H](CO)[C@@H](O)[C@H](O)[C@H]2O)cc2c(c1OC)-c1ccc(SC)c(=O)cc1C(NC(C)=O)CC2 (stereo partly specified),8.17 (inactive),0.892 (inactive),1.15,8970,10100,56.6% (active),68.6% (inactive) and 75.2% (inactive),120% and 78%
CCCCCCCCCCCCCCCC(=O)NCCc1ccc(O)c(O)c1,69.7 (inactive),0.93 (inactive),0.624,5560,5980,,,
CC1OC(O[C@H]2/C=C/C=C/C=C/C=C/C=C/C=C/C=C/[C@H](C)[C@@H](O)[C@@H](C)[C@H](C)OC(=O)CC(O)CC(O)CCC(O)C(O)CC(O)CC3(O)C[C@H](O)C(C(=O)O)C(C2)O3)C(O)[C@H](N)C1O (stereo partly specified),,0.94 (inactive),0.836,10800,11500,,85.7% (inactive) and 73.7% (inactive),73.8% and 92.4%
Clc1cnccn1,4.25 (inactive),0.949 (inactive),0.524,9270,9770,,81.6% (inactive),71.5%
CO[C@H]1C[C@H](O[C@H]2[C@H](C)[C@@H](OC3O[C@H](C)C[C@H](N(C)C)[C@H]3OC(C)=O)[C@@H](C)C[C@]3(CO3)C(=O)[C@H](C)[C@@H](OC(C)=O)[C@@H](C)[C@@H](C)OC(=O)[C@@H]2C)O[C@@H](C)[C@@H]1OC(C)=O (stereo partly specified),,0.885 (inactive),2.77,11900,13400,,45.4% (inactive) and 43.2% (inactive),71.3% and 92%
CCCCC[C@H](O)/C=C/[C@@H]1[C@H]2C/C(=C/CCCC(=O)O)O[C@H]2C[C@H]1O,102 (inactive),1.05 (inactive),1.16 and 1.02,6320 and 6530,6040 and 6220,,,
CCCCCC(=O)CC[C@@H]1[C@@H](C/C=C\CCCC(=O)O)[C@@H](O)C[C@H]1O,82.4 (inactive),0.925 (inactive),1.4,5510,5950,,,
C[N+]1(C)CCC[C@H]1C(=O)[O-],11.7 (inactive),0.876 (inactive),1.44,8860,10100,,174% (inactive) and 67% (inactive),106% and 78.6%
COC(=O)[C@@H]1CC(=O)O[C@H](C)C/C=C/C=C/[C@H](O)[C@H](C)C[C@H](CC=O)[C@H](OC2O[C@H](C)[C@@H](OC3C[C@@](C)(O)[C@@H](OC(=O)CC(C)C)[C@H](C)O3)[C@H](N(C)C)[C@H]2O)[C@H]1OC (stereo partly specified),,0.948 (inactive),3.35,11900,12600,,340% (inactive),138%
CCCCC[C@H](O)/C=C/[C@@H]1[C@@H](C/C=C\CCCC(=O)O)[C@@H](O)C[C@@H]1O,97.2 (inactive),0.891 (inactive) and 0.917 (inactive),1.22 and 1.29,5840 and 5720,6560 and 6230,,,
CCOCCOCCOCCOCCOCCOCCOCCOCCOCCO (tested in a mixture with another compound),,0.959 (inactive),1.63,11300,11800,,30.7% (inactive),102%
CCC(C)[C@H]1O[C@]2(CC[C@@H]1C)C[C@@H]1C[C@@H](C/C=C(\C)[C@@H](OC3C[C@H](OC)C(O[C@H]4C[C@H](OC)[C@@H](O)[C@H](C)O4)[C@H](C)O3)[C@@H](C)/C=C/C=C3\CO[C@@H]4[C@H](O)C(C)=C[C@@H](C(=O)O1)[C@]34O)O2 (stereo partly specified),,1.04 (inactive),1.61,4770,4580,,54.4% (inactive),90.4%
CCCCCCCCCCCCCCCCOCC(CO)OC (stereo unspecified),85.4 (inactive),1.02 (inactive),1.45,5930,5790,,,
O=c1cc(-c2ccc(O)cc2)oc2c(C3O[C@H](CO)[C@@H](O)[C@H](O)[C@H]3O)c(O)cc(O)c12 (stereo partly specified),3.5 (inactive),0.841 (inactive),1.12,8230,9780,,96.7% (inactive),101%
